Screening data as filed in PubChem BioAssay.
TDP1 cell noCPT – qHTS for Inhibitors of human tyrosyl-DNA phosphodiesterase 1 (TDP1): qHTS in cells in absence of CPT. Potency, µM (titrated, usually from 46.2 µM), most hits filed as inhibitors. DT40 Tdp1-/- hTDP1 cells, no CPT, ATP luminescence, 48 h. hit rate 15% among 420,000. AID 686978, 2013; note: nearly all actives have a fitted effect of over 55% in size
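Readout: luminescence from CellTiter-Glo after 30 min in the dark at RT. Cells: DT40 Tdp1-/- with stable hTDP1, 400/well. Exposure: compounds alone, ≥48 hr, 37 °C.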
IL1B secr inh – inhibitors of inflammasome signaling (IL-1 beta secretion); THP-1 LPS/ATP IL-1B secretion, AlphaLISA, 16 h; active compounds read low; hit rate 4.7% among 360,000; AID 743279; activity change, % at 57.5 µM; in the data active = activity change below about -50%; inconclusive = mostly about -30% to -49%
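THP-1 cells pretreated 1 hr with compounds (up to 57.5 uM final), then stimulated with LPS (250 ng/mL final) plus ATP (1.25 mM final); secreted IL-1B measured by AlphaLISA after 16 hr, decreased signal indicating inhibition.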
TDP1 cell CPT – DT40-hTDP1 cell growth loss with CPT; hit rate 12% among 420,000; chicken DT40 Tdp1-/-;hTDP1 cells + 20 nM CPT, ATP luminescence, 48 h; Potency, µM (top dose mostly 46.2 µM), most hits filed as inhibitors; note: nearly all actives have a fitted effect of over 55% in size
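Chicken DT40 Tdp1-/- cells complemented with human TDP1, 400 cells/well, exposed to compounds plus 20 nM camptothecin for at least 48 h at 37 C; viability read as ATP content by CellTiter-Glo luminescence.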
HT1080NT lethal – kills 2HG-producing HT-1080-NT fibrosarcoma cells. hit rate 1.6% among 360,000. AID 686970. HT-1080-NT fibrosarcoma viability, CellTiter-Glo ATP luminescence, 48 h. Potency, µM (series often up to 46.1 µM), usual class: cytotoxic;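 note: NT is the 2HG producing partner of a matched IDH1 knockdown line; nearly all actives have a fitted effect of over 55% in size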
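Viability of the 2HG-overproducing fibrosarcoma line after 48 hours of compound exposure at 37 degrees C was determined by luminescence with CellTiter-Glo, and concentration-effect curves were then fitted and categorized.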
HT1080 IDH1KD tx – toxicity to HT-1080 IDH1 knockdown cells (counter line) | HT-1080 IDH1 knockdown viability, ATP luminescence, 48 h | Potency, µM (doses to about 46.1 µM), usual class: cytotoxic | hit rate 2% among 360,000 | AID 686971
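Knockdown cells (IDH1KD HT-1080) received compounds 2 h after plating at 750 cells/well and were kept 48 h at 37 °C in 5% FBS RPMI. A CellTiter-Glo luminescence read gave % activity for curve fitting.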
ALOX12 inh – ALOX12 (human) lipoxygenase inhibition; P18054; purified 12hLO, xylenol orange hydroperoxide absorbance; Potency, µM (doses to about 108 µM), hits mostly inhibitors; hit rate 1.1% among 580,000; AID 1671190
Target sequence (P18054 whole entry, looked up): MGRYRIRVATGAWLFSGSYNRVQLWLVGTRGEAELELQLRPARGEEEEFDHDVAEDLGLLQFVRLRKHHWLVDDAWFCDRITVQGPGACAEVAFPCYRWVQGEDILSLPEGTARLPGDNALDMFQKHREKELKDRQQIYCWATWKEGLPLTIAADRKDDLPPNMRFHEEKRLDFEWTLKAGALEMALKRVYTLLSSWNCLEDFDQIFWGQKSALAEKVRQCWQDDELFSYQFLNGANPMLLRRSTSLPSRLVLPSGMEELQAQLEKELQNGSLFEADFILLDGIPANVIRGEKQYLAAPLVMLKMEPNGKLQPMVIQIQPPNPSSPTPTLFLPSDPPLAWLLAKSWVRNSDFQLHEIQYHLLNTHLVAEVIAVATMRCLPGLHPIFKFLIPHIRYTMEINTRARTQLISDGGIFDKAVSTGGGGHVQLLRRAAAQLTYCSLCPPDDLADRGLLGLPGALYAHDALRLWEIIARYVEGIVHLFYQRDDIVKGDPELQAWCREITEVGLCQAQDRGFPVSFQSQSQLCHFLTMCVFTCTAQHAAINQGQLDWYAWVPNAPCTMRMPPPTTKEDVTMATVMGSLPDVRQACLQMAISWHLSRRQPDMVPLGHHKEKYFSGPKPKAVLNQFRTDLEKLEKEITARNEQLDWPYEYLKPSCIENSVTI
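Purified human 12hLO at 150 nM in 25 mM Hepes, 0.01% Triton X-100, pH 7.0, preincubated 15 min at room temperature with compound. Reaction started with 40 uM arachidonic acid, 30 min at room temperature. Hydroperoxide measured by Fe-xylenol orange, 573/405 nm absorbance ratio.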
A number is an active result; - = inactive; ? = inconclusive; . = not tested or not shown; [ ] = dose if it differs, or a comment. The sample as a whole holds a higher share of hits than the screen did. Unless noted, calls come from the whole dose curve; as a rule, active = well fitted curve in the direction sought with a large enough effect; inconclusive = small, poorly fitted or top-dose-only effect, or another doubt; inactive = no such curve, though single readings can be large; an effect the other way counts as inactive or inconclusive.

SMILES	TDP1 cell noCPT	IL1B secr inh	TDP1 cell CPT	HT1080NT lethal	HT1080 IDH1KD tx	ALOX12 inh
CC(C)(C)NC(=O)C(c1ccc(-c2ccccc2)cc1)N(C[C@H]1CC[C@@H]([C@@H]2CC[C@H](CO)O2)O1)C(=O)c1ccccc1F (stereo partly drawn)	16µM	-63	29µM	-	-	.
COc1ccc(OC)c(CNC(=O)c2ccc3nc(C(C)C)oc3c2)c1	23µM	.	?	.	.	-
CN(C)C(=O)c1ccc(NC(=O)c2ccc(-c3ccc(Cl)cc3)o2)cc1	16µM	-	23µM	-	-	?
C/C(=N\N=C(/C)c1cccc(N)c1)c1cccc(N)c1	-	-	-	-	-	-
Cc1cc(C)c(NC(=O)c2cc(=O)c3ccccc3o2)c(Cl)c1	.	.	.	.	.	-
O=C(Nc1ccc(N2CCN(C(=O)c3ccccc3)CC2)cc1)c1ccc2c(c1)OCO2	18µM	-78	15µM	-	-	-
CN(C)S(=O)(=O)c1ccc(Cl)c(C(=O)Nc2cccc([N+](=O)[O-])c2)c1	20.6µM	-	18.4µM	-	-	-
CC(=O)N(C)c1ccc(/C=C2\C=Cc3ccccc32)cc1	7.1µM	.	6.3µM	.	.	.
COc1ccccc1-c1ccccc1C1=CC(=O)CC(C)(C)C1=O	-	-	-	-	-	-
Cc1ccc(NS(=O)(=O)c2ccc(OCC(=O)NCc3ccco3)cc2)cc1	?	-	18µM	-	-[9.24 µM]	?
OC(c1ccccc1)c1cc2n(n1)CCN(Cc1cncn1C1CC1)C2 (stereo not drawn)	.	.	.	.	.	-
CCc1cc(=O)oc2cc(OC(C)C(=O)NCc3cccnc3)ccc12 (stereo not drawn)	.	.	.	.	.	-
CC(=O)Oc1ccc(N2C(=O)C3C4C=CC(CO)(O4)C3C2=O)cc1 (stereo not drawn)	4.6µM	-	2.6µM	-	-[9.24 µM]	-
COc1ccc(CNC(=O)CCCn2nc(C)c3c(C)n(-c4ccccc4)nc3c2=O)cc1	?	?	-	-	-	-
Cc1ccc(Cn2c(=N)n(CC(=O)c3ccccc3)c3ccccc32)cc1	3.66µM	-82.4	7.31µM	-	?	?
O=C(NCCCN1CCCCC1)c1ccc2c(c1)sc1nc(-c3ccc(F)cc3)cn12	2.3µM	.	4.1µM	.	.	?
COc1ccc(C(=O)/C=C/Nc2ccccn2)c(OC)c1	?	-63	-	-	?	-
O=C(O)c1nn(CC(=O)N(CCc2ccccc2)Cc2ccccc2)c(=O)c2ccccc12	.	.	.	.	.	-
COc1ccc([S+](=O)([O-])c2nnn3c2nc(NC2CC2)c2ccccc23)cc1	.	.	.	.	.	-[6.33 µM]
COc1ccc(NC(=O)c2sc3nc4c(cc3c2N)CCCCCC4)c(OC)c1	?	.	?	.	.	-
CC1(C(=O)NCc2cccc(Cl)c2)Cc2c(-c3ccccc3)ccnc2O1 (stereo not drawn)	8.2µM	-	16µM	-	?	-
CC1=NN(c2ccccc2)C(=O)/C1=C/c1cccc(C)c1	?	-	?	-	-	-
C/C(=N\NC(=O)c1ccccc1[N+](=O)[O-])c1c(O)cc(C)oc1=O	?	-	?	-	-	-
O=C(OCc1ccc(F)cc1)C(c1ccccc1)N1CCC(O)CC1 (stereo not drawn)	.	.	.	.	.	-
Oc1c(CN2CCN(c3ccccc3)CC2)cc(Br)c2cccnc12	3.26µM	-	5.17µM	?	?	-
O=C(NC1CCN(c2nc3ncccc3o2)CC1)c1cccc(Cl)c1	.	.	.	.	.	-
O=C(CSc1nnc(-c2ccccc2)n1-n1cccc1)Nc1ccc2c(c1)OCO2	.	.	.	.	.	-
